Measurements as given in PubChem BioAssay AID1628 (Sanford-Burnham Center for Chemical Genomics, 2009).
Out of some 190,000 compounds screened, about 930 (0.49%) were called active.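 How the source made its calls: active means z-score of insulin promoter reporter brightness in nuclei below -3 at 5 µM, with at least 500 cells counted; inconclusive means wells with under 500 cells, flagged as toxic or sparse; inactive means the rest.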 This is one part of the list. Results with a measured potency or affinity are listed apart.

Assay: insulin promoter down-regulators in MIN6 cells, imaging, high-content screening, mouse beta cells (AID 1628)
Details: MIN6 insulin promoter GFP reporter, at 5 µM, stronger effect = lower value

z-score, inactive:
N#C/C(=C/c1ccc(N2CCCCCC2)o1)c1cccc(F)c1 15.9
COc1ccccc1CC(=O)NC1CC(C)(C)NC(C)(C)C1 3.65
CCCCC(=O)Nc1ccc2c(c1)nc1n2CCSC1 3.16
COC(=O)c1cc(-c2c(C)oc3cc(O)ccc3c2=O)c(C)o1 0.55
CCCN1C(=O)/C(=C\C=C2\N(CC)c3ccccc3C2(C)C)SC1=S 17.2
O=C(Cn1cnc2c(cnn2-c2ccc(F)cc2)c1=O)N1CCCc2ccccc21 1.13
Cc1cc(C)nc(N(C#N)CC(=O)N2CCC(C(N)=O)CC2)n1 1.53
Cc1cc2nc3c(=O)n(Cc4ccccc4)c(=O)[nH]c3nc2cc1N 12.1
Cc1ccc(S(=O)(=O)c2cccc(S(=O)(=O)N3CCCC3)c2)cc1S(=O)(=O)N1CCCC1 3.05
CCOC(=O)c1nnn(-c2nonc2N)c1CN1CCCCCC1 0.52
O=C(CC12CC3CC(CC(C3)C1)C2)NCC(=O)N1CCc2ccccc2C1 3.34
CN(C)S(=O)(=O)Oc1cccc(C(=O)Nc2ccc([N+](=O)[O-])cc2)c1 3.38
CN1c2ccccc2N(C)C1c1c(O)ccc2ccccc12 1
CC(C)CCN(C(=S)Nc1cccc(F)c1)C(C)c1cccs1 (stereo not drawn) 4.77
CCCn1nc2cc(C(=O)NCc3ccccc3)ccc2c1OCC 4.73
C=CCN1C(=O)/C(=C/c2ccc(N(C)C)cc2)S/C1=N\c1nnc(CC)s1 14.1
CN(C)c1ccc(/C=C2\SC(=O)N(CCc3nnc(N)s3)C2=O)cc1 3.27
Cc1nc2ccccn2c1P(=O)(N1CCCCC1)N1CCCCC1 0.76
CCN(CC)c1ccc2cc(C(=O)Nc3ccccn3)c(=O)oc2c1 6.12
COc1cc2c(cc1NC(=O)CN1CCN(S(=O)(=O)c3ccccc3F)CC1)oc1ccccc12 3.63
CCc1nnc(NC(=O)CCC(=O)NCc2ccccc2OC)s1 4.05
CCOC(=O)CN1CC23C=CC(O2)C(C(=O)Nc2cc(OC)ccc2OC)C3C1=O (stereo not drawn) 4.17
O=C(O)c1ccc(N2C(=O)Nc3ccccc3N2O)cc1 2.34
COCCNC(=O)c1onc(CSc2cccc(C)c2)c1C(=O)O 3.82
Nc1c(C(=O)N/N=C/c2cccnc2)oc2nc(-c3ccco3)cc(-c3ccco3)c12 5.39
CCCN1C(=O)S/C(=C/c2ccc(N3CCOCC3)o2)C1=O 14.8
O=S(=O)(Cc1ccc(Cl)cc1)c1ccccc1-c1nnc(-c2ccccc2)o1 13.8
O=[N+]([O-])c1ccc(N/N=C/c2sc(N3CCOCC3)nc2-c2ccccc2)c(S(=O)(=O)Nc2ccccc2Cl)c1 13.1
CCCC1C2CN(C(C)C)CC=C2C(C#N)=C(N)C1(C#N)C#N (stereo not drawn) 16.1
O=C(COc1ccccc1)NCCn1ccc2ccccc21 1.18
O=C1/C(=C/c2c[nH]c3ccccc23)CCC/C1=C\c1c[nH]c2ccccc12 4.59
CCCNC(=O)Cn1c(-c2ccc(F)cc2)cc(C(=O)OCC)c1C 0.89
Cc1ccn2c(=O)cc(C)nc2c1 2.27
Nc1ccc(-c2nc3nc(N)nc(N)c3nc2-c2ccc(N)cc2)cc1 4.9
S=c1[nH]nc(-c2ccccc2)n1CC1CCCO1 (stereo not drawn) 3.06
O=c1cc(-c2ccc(O)cc2)oc2ccccc12 -0.5
CCOC(=O)N1CCN(C(=O)CSc2ccc3nnc(CCNC(=O)c4ccc(OC)cc4)n3n2)CC1 3.73
CCC(C)N1C(=O)/C(=C/c2c(NCCCOC(C)C)nc3c(C)cccn3c2=O)SC1=S (stereo not drawn) 13.1
CC(=O)n1c(C=Nc2ccccc2)c(O)c2ccccc21 3.61
CCOC(=O)/C(C#N)=C/C=C1\C=Cc2ccccc2N1CC 4.84
O=[N+]([O-])c1ccc(N/N=C/c2ccc[nH]2)cc1 12.9
CC(C)C(c1nnnn1C1CCCC1)N1CCOCC1 (stereo not drawn) 3.02
COc1ccccc1N1CCN(C/C(O)=C(\C#N)c2nc(-c3ccccc3)cs2)CC1 3.2
O=C(O)c1ccn(COc2ccc(Br)cc2)n1 4.62
Nc1c(C(=O)N/N=C/c2cccnc2)oc2nc(-c3ccccc3)cc(-c3ccco3)c12 4.08
Cc1cc(C)n(-c2ccc(OCC(=O)O)nn2)n1 3.33
CSc1c(C#N)c(N)nc2sc(C(=O)c3ccc(Cl)c(Cl)c3)c(N)c12 5.56
N#C/C(=C\c1ccc(-c2ccc(C(=O)O)cc2)o1)c1nc2ccccc2[nH]1 6.2
COc1ccc(OC)c(C2C3CN(C(C)C)CC=C3C(C#N)=C(N)C2(C#N)C#N)c1 (stereo not drawn) 17.1
O=c1cc2oc3cc(O)c(O)cc3c(-c3ccccc3O)c-2cc1O 15.3
CCN(CC)CCN1C(=O)c2oc3ccccc3c(=O)c2C1c1ccccc1 (stereo not drawn) 3.66
CC1(C)OC(=O)N(CC(=O)Nc2cccc(C(F)(F)F)c2)C1(C)O (stereo not drawn) 0.44
O=C(/C=C/c1ccccc1)NCC(=O)N/N=C/c1ccccc1[N+](=O)[O-] 3.03
CCN(CC)c1ccc2cc(-c3nc4ccccc4[nH]3)c(=O)oc2c1 17.2
CCN1CC=C2C(C#N)=C(N)C(C#N)(C#N)C(CCc3ccccc3)C2C1 (stereo not drawn) 13.8
CCCCN1C(=O)/C(=C/C=C2\SCCN2C)SC1=S 13.8
O=C(COc1ccc2ccccc2c1Br)Nc1ncn[nH]1 1.51
C=CCNC(=O)C1CC2Cn3c(nc4cc5ccccc5cc43)C2N1C (stereo not drawn) 4.44
Cc1cccc(-n2nnc(C(=O)NCc3ccccc3Cl)c2N)c1 1.52
Cc1cccc2cc3c(N)c(C(=O)N4CCCc5ccccc54)sc3nc12 6.25
Cc1ccc2[nH]c(-c3ccccc3)c(CN(C)C)c(=O)c2c1 4.17
CCN1/C(=C/c2ccc3cc(C)ccc3[n+]2CC)Sc2ccccc21 16.5
c1ccc(-c2cnn3c(-c4ccccc4)c(-c4ccccc4)nc3n2)cc1 17

z-score, active:
CCCCc1c(C)nn(-c2nnc3c4ccccc4n(CC)c3n2)c1C -3.04
c1ccc2c(c1)[nH]c1c(N3CCC4(CC3)OCCO4)ncnc12 -4.74
O=[N+]([O-])c1ccc2c(c1)C(N1CCOCC1)/C(=C/COc1ccc3ccccc3c1Br)O2 (stereo not drawn) -5.36
COc1cc(OC)c2cc(C(=O)N/N=C/c3cccc(OC)c3O)[nH]c2c1 -3.6
COc1ccc(C(c2nnnn2Cc2ccccc2)N2CCN(c3nc4ccccc4s3)CC2)cc1 (stereo not drawn) -5.01
COc1cc(C)c(CNc2ccc(OC)c(OC)c2)cc1C -4.27
CO/N=C/c1ccc(N2CCN(C(=O)c3ccc(F)cc3)CC2)c([N+](=O)[O-])c1 -5.66
O=c1[nH]c(-c2ccccn2)nc2sc(-c3ccccc3)cc12 -6.56
CCn1c(SCC(=O)Nc2cc(C)on2)nc2c(c1=O)SC(C)C2 (stereo not drawn) -3.41
Cc1nc2ccccc2n1CC(=O)NCc1ccccc1 -3.91
c1csc(-c2ccnc3ncnn23)c1 -4.89
O=C(CN1CCN(Cc2ccc(Cl)cc2)C1=O)NCCCN1CCN(c2ccc(F)cc2)CC1 -4.01
O=C(NCCN1CCN(Cc2ccc([N+](=O)[O-])cc2)CC1)C(=O)Nc1ccccc1 -3.53
c1nc(N2CCNCC2)c2sc3nc(N4CCOCC4)c4c(c3c2n1)CCC4 -3.71
CC1CN(c2oc(COc3ccc(Cl)cc3Cl)nc2C#N)CC(C)O1 (stereo not drawn) -3.34
COc1cccc(-c2nn(C)c3sc(C(=O)N4CCN(c5ccccn5)CC4)cc23)c1 -10.4
COC(=O)c1ccc(NC(=O)CSc2nc3cccnc3n2C)cc1 -4.12
C#CCn1c(=NC(=O)c2sc3ccccc3c2Cl)sc2cc(S(N)(=O)=O)ccc21 -3.78
C/C(=N\NC(=O)C1CCCN(S(=O)(=O)c2ccccc2)C1)c1ccccn1 (stereo not drawn) -3.38
COc1ccc(OCCC(=O)NC2CCCCC2)cc1 -3.45
Cc1ccc(-n2nnnc2SC(C)C(=O)NCC(=O)Nc2ccc(F)c(F)c2F)c(C)c1 (stereo not drawn) -4.63
CCC(=O)NC(c1cccs1)c1cc(Cl)c2cccnc2c1O (stereo not drawn) -4.24
CCCCn1c(SCc2ncc(-c3ccccc3)o2)nc2cc(S(N)(=O)=O)ccc21 -5.03
Cc1cccc2cc(CN(Cc3cccs3)C(c3nnnn3C3CCCC3)C(C)C)c(=O)[nH]c12 (stereo not drawn) -4.88
Cc1cc2c(=O)n(Cc3ccco3)c(SCC(=O)c3ccc(Cl)s3)nc2s1 -9.67
C/C(CC(=O)NCc1ccc(Cl)cc1)=N\NC(=O)Cc1ccccc1 -4.08
CC(C)(C)NC(=O)N1CCC(CO)(Cc2ccccc2Cl)CC1 -3.59
Nc1nc(N2CCN(C(=O)c3ccco3)CC2)nc2ccc(Br)cc12 -3.6
CCn1c(C)[n+](CC)c2ccc(S(=O)(=O)N(C)C)cc21 -3.4
Cc1ccc(C(C#N)c2ccc(C(=O)c3ccc(F)cc3)cc2)cc1 (stereo not drawn) -4.77
CCCn1c(=N)n(CCOc2ccc(OC)cc2)c2ccccc21 -4.79
O=C(CN1CCN(C(=O)c2ccco2)CC1)Nc1ccccc1-c1ccccc1 -4.53
Cc1ccc2[nH]c3c(c2c1)CN(C(=O)CN1CCN(Cc2ccc4c(c2)OCO4)CC1)CC3 -3.96
O=C(CSc1nnc(-c2cccs2)o1)N1CCOCC1 -4.31
C/C(=N/Nc1nc(-c2ccccc2)cc(-c2ccccc2)n1)c1ccc(N)cc1 -3.67
